Assay outcomes: PubChem BioAssay, National Center for Advancing Translational Sciences (NCATS)
Compounds with a hit are over-represented: about 19% of the library has one in this group of screens.
DT40 TDP1 no CPT: qHTS for Inhibitors of human tyrosyl-DNA phosphodiesterase 1 (TDP1): qHTS in cells in absence of CPT; DT40 Tdp1-/- hTDP1 cells, no CPT, ATP luminescence, 48 h; Potency, µM (titrated, usually from 46.2 µM), for the others: top-dose activity change, negative = growth inhibition, most hits filed as inhibitors; actives 15% (n = 420,000); note: potency is the fitted concentration of half-maximal effect; nearly all actives have a fitted effect of over 55% in size
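DT40 Tdp1-/-;hTDP1 cells, no CPT (DMSO vehicle only), 400 cells/well; compounds pin-transferred; ≥48 hr, 37 °C; CellTiter-Glo 30 min RT dark, luminescence read.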
HT1080NT lethal: kills 2HG-producing HT-1080-NT fibrosarcoma cells. HT-1080-NT fibrosarcoma viability, CellTiter-Glo ATP luminescence, 48 h. Potency, µM (top dose mostly 46.1 µM), for inactives: top-dose activity, negative = less viability, most hits filed as cytotoxic. actives 1.6% (n = 360,000). AID 686970;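 note: NT is the 2HG producing partner of a matched IDH1 knockdown line; potency is the fitted concentration of half-maximal effect; 0% = DMSO-treated cells and -100% = media-only wells without cells; nearly all actives have a fitted effect of over 55% in size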
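750 cells/well, RPMI + 5% FBS; 2 h settle, compound pin-transfer, 48 h at 37 degrees C. CellTiter-Glo 10 min RT, luminescence. Normalized to DMSO and media-only wells.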
TDP1 cell CPT: DT40-hTDP1 cell growth loss with CPT; chicken DT40 Tdp1-/-;hTDP1 cells + 20 nM CPT, ATP luminescence, 48 h; Potency, µM (doses to about 46.2 µM), inactives show top-dose activity change, negative = growth inhibition, usual class: inhibitors; actives 12% (n = 420,000); AID 686979; note: potency is the fitted concentration of half-maximal effect; nearly all actives have a fitted effect of over 55% in size
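Chicken DT40 Tdp1-/- cells complemented with human TDP1, 400 cells/well, exposed to compounds plus 20 nM camptothecin for at least 48 h at 37 C; viability read as ATP content by CellTiter-Glo luminescence.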
HT1080 IDH1KD tx: kills HT-1080 cells with IDH1 knockdown. Potency, µM (top dose mostly 46.1 µM), without a hit: top-dose activity, negative = toxicity, hits mostly cytotoxic. AID 686971. HT-1080 IDH1 knockdown viability, ATP luminescence, 48 h. actives 2% (n = 360,000);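 note: potency is the fitted concentration of half-maximal effect; 0% = DMSO wells and -100% = cell-free medium wells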
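% activity derives from luminescence (CellTiter-Glo), normalised to DMSO and no-cell wells. HT-1080-IDH1KD cells, 750/well, had 48 h compound exposure at 37 °C.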
IL-1B inflam inh: inflammasome signaling inhibition, IL-1 beta readout; activity change, % at 57.5 µM; actives 4.7% (n = 360,000); THP-1 LPS/ATP IL-1B secretion, AlphaLISA, 16 h; active compounds read low; AID 743279; in the data active = activity change below about -50%; inconclusive = mostly about -30% to -49%
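Secreted IL-1B measured by AlphaLISA bead assay after 16 h compound exposure of THP-1 cells; compounds (final up to 57.5 uM) added 1 h before LPS (250 ng/mL) and ATP (1.25 mM) stimulation; lower signal means less secretion.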
* hit, by the source's call; u = inconclusive; x = no result shown; [ ] = another dose, or the depositor's remark. Unless noted, calls come from the whole dose curve; as a rule, active = well fitted curve in the direction sought with a large enough effect; inconclusive = small, poorly fitted or top-dose-only effect, or another doubt; inactive = no such curve, though single readings can be large; an effect the other way counts as inactive or inconclusive. Unless noted, % is set by controls: 0 for no effect and ±100 for the full control effect.

SMILES	DT40 TDP1 no CPT	HT1080NT lethal	TDP1 cell CPT	HT1080 IDH1KD tx	IL-1B inflam inh
O=C(NCCCN1CCN(c2ccccc2F)CC1)c1nnc(Cc2ccc(Cl)cc2Cl)o1	15µM*	x	21µM*	x	x
Cc1cc(NC(=S)N(Cc2ccc(Br)cc2)Cc2ccc(C(=O)O)cc2)ccc1Cl	u	u	-17%	u	u
CCOc1ccc(CCNC(=O)COC(=O)c2cc(OC)cc(OC)c2)cc1OCC	u	5%	-3%	-3%	30
O=C1CSC(=S)N1/N=C/c1cccnc1	u	12%	15µM*	5%	-4
CCOC(=O)c1cn(Cc2ccccc2)c(C(=O)OC(C)(C)C)c1O	-11%	-2%	23µM*	-3%	-2
COc1ccc(-c2noc(-c3ccc(NCc4cccnc4)c([N+](=O)[O-])c3)n2)cc1OC	-15%	x	-18%	x	x
CN(C)c1ccc(-c2ccnc3c2CC(C)(C(=O)NCCc2ccccc2)O3)cc1 (configuration not stated)	u	-7%	29µM*	-16%	-18
O=C(/C=C/c1ccccc1)NC(=S)Nc1ccccc1O	21µM*	-8%	u	-13%	-63*
Cc1cccc(CN2CCC(C(=O)Nc3ccc(Oc4cccnc4)cc3)CC2)c1	u	-5%	u	2%	-6
Cn1cccc1/C=N\NC(=O)Cc1ccc(Br)c2ccccc12	10µM*	-10%	15µM*	0%	15
C/C(CC(=O)Nc1cc(Cl)ccc1Cl)=N\NC(=O)c1ccccc1Br	-10%	3%	-7%	-25%	24
CCOc1ccc(C(=O)c2oc3ccccc3c2NC(=O)c2cc(-c3ccc(C)cc3)on2)cc1	-1%	x	-14%	x	x
CC(=O)c1ccc(N2CCN(S(=O)(=O)c3ccc4c(c3)CC(C)N4C(=O)C3CC3)CC2)cc1 (configuration not stated)	5.8µM*	-5%	4.6µM*	-8%	4
COC(=O)c1ccc(CN2CCC3(CCC(CNC(=O)c4ccco4)O3)CC2)cc1 (configuration not stated)	-15%	x	-27%	x	x
CC(C)C(=O)N1CCN(c2ccccc2NC(=O)c2cccc(Cl)c2)CC1	16µM*	-2%	u	-1%	u
CCOC(=O)c1cc(-c2ccccc2)n(CC(=O)NC2CCC(C)CC2)c1C (configuration not stated)	12µM*	x	15µM*	x	x
O=C(c1cccnc1)C1CCCN(Cc2ccc3c(c2)CN(C(=O)c2cccs2)CCO3)C1 (configuration not stated)	u	x	-7%[9.04 µM]	x	x
COc1ccccc1NC(=O)c1cc2c(CO)cnc(C)c2oc1=Nc1cccc(C(N)=O)c1	1.8µM*	-2%	5.2µM*	2%	9
CC(=O)Nc1ccc(NC(=O)CCCCCn2nnc3ccccc3c2=O)cc1	-23%	-3%	8%	-1%	40
Cc1noc(C)c1COc1cccc(C(=O)NCCc2c[nH]c3ccccc23)c1	21µM*	u	13µM*	u	6
O=C1C(c2ccnc3ccccc23)=C(O)c2ccccc21	12µM*	-2%	13µM*	-11%	23
Cc1ccc(NC(=O)C(=O)c2cc(C)n(-c3ccc(F)cc3)c2C)cc1C	21µM*	x	u	x	x
COc1ccc(CCN2C(=O)CN(C3CCC(C)CC3)C(=O)C2c2ccc(OC(C)C)c(OC)c2)cc1OC (configuration not stated)	u	x	16µM*	x	x
O=C(CNC(=O)c1ccc(F)cc1)N/N=C/c1cc(Br)ccc1OCc1ccccc1	u	-2%	u	-3%	u
O=C(NCCN1C(=O)S/C(=C\c2ccc(OC(F)F)cc2)C1=O)C1=COCCO1	7.3µM*	u	8.2µM*	u	-1
SMILES	DT40 TDP1 no CPT	HT1080NT lethal	TDP1 cell CPT	HT1080 IDH1KD tx	IL-1B inflam inh
O/N=C1/CC/C(=N\O)c2nn(-c3ccccc3)nc21	9.2µM*	-20%	15µM*	-27%	-65*
CCOc1ccccc1NC(=O)C(=O)c1cc(C)n(-c2ccc(F)cc2)c1C	-26%	x	u	x	x
COc1cc(/C=N/OCC(=O)Nc2cc(C)cc(C)c2)ccc1OCc1ccc(Cl)cc1	13µM*	9%	u	-4%	-5
CC[N+]1(CC)CC2=Cc3c(ccc4ccccc34)C(C)C2C1 (configuration not stated)	13µM*	8%	5.8µM*	3%	-16
CCOC(=O)c1ccc(NC2=CC(c3ccc(O)c(OCC)c3)N(c3ccc(C(=O)OCC)cc3)C2=O)cc1 (configuration not stated)	13µM*	x	13µM*	x	x
CCS(=O)(=O)c1ncc(Cl)c(C(=O)NCc2ccc(OC)cc2)n1	-100%	x	1.6µM*	x	x
CC1CCC(CN2C(Nc3ccccc3)=NC[C@@H]2Cc2ccccc2)CC1 (some centres not stated)	7.3µM*	u	u	-25%	-23
COc1cccc(CN(C(=O)c2ccccc2)C2CCS(=O)(=O)C2)c1 (configuration not stated)	11%	19%	2%	19%	-6
Cc1ccc(C)c(CC(=O)N2CCCC(c3cc(C(=O)NCc4cccnc4)no3)C2)c1 (configuration not stated)	15µM*	u	u	3%	3
CCCC1(c2ccccc2)NC(=O)N(CC(=O)N(C)Cc2c(F)cccc2Cl)C1=O (configuration not stated)	u	0%	u	3%	u
CC(=O)Nc1ccc(-c2ccnc3c2CC(C)(C(=O)Nc2cccc(Oc4ccccc4)c2)O3)cc1 (configuration not stated)	16µM*	u	26µM*	u	-22
c1ccc(-c2ccc(OCCCNC3CCCC3)cc2)cc1	u	15µM*	15µM*	18µM*	x
CCN(C(=O)c1ccco1)c1nc(-c2ccc(OC)cc2)cs1	u	4%	-6%	0%	5
COc1ccc(CCNC(=O)C(=O)c2cn(CC(=O)N3CCOCC3)c3ccccc23)cc1	-17%	3%	20%	4%	-9
CC(=O)c1cc(-c2ccc(F)cc2)n(CC(=O)NC2CCCCCC2)c1C	16µM*	x	u	x	x
CCOc1ccc2ncc3c(-c4ccc(C)cc4)nn(-c4cccc(F)c4)c3c2c1	-14%	x	-16%	x	x
Cc1ccc(C(=O)Nc2cccc(-c3nc(CNC(=O)[C@@H]4C[C@@H](C)NC(=S)N4)c(C)o3)c2)s1	u	x	-13%	x	x
CCOC(=O)C1CN(S(=O)(=O)c2ccc(C)cc2)c2cc(S(=O)(=O)CC)ccc2O1 (configuration not stated)	-3%	20%	-3%	-5%	9
CC(C)(C)C(=O)Nc1ccc(C(=O)N/N=C/c2ccccc2OC(=O)c2ccc(Cl)cc2)cc1	4.6µM*	-25%	5.2µM*	u	3
COc1ccc(OCc2cc(C(=O)N3CCCCCCC3)no2)c(Cl)c1	u	3%	-16%	4%	-3
Cc1ccc(-c2[nH]c3ccccc3c2C(C[N+](=O)[O-])c2ccco2)cc1 (configuration not stated)	u	16µM*	u	u	-1
